Screening data from PubChem.
A selection: hits, their analogues and other compounds. The true share with any hit is near 5.9%.
ATXN2 expr inh: reduces ATXN2 reporter expression in HEK-293 cells; hit rate 0.72% among 360,000; Potency, µM (top dose mostly 57 µM), inactives show at the highest dose activity change, negative = inhibition, most hits filed as inhibitors; AID 1745845; HEK-293 ATXN2-luciferase reporter, luminescence, 24 h; also: % is scaled to controls: 0 for no effect and ±100 for the full control effect; nearly all actives have a fitted effect of over 55% in size
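ATXN2-luciferase reporter cells (luciferase flanked by upstream and downstream ATXN2 gene portions) were treated 24 h at 37 °C with compounds at up to 57 uM. SteadyGlo luminescence gave expression; GF-AFC fluorescence gave viability.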
TGFb SMAD3 inh: blocks TGF-b signaling; HepG2 CAGA-GFP TGF-b/SMAD3 reporter, GFP fluorescence, 18 h; TGF-beta stimulated, 500 pg/mL final; Potency, µM (series often up to 46.1 µM), without a hit: top-dose activity, negative = inhibition, actives largely listed as inhibitors; hit rate 1.2% among 410,000; AID 588855; also: % is scaled to controls: 0 for no effect and ±100 for the full control effect; nearly all actives have a fitted effect of over 65% in size
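HEPG2 CAGA-GFP, 1000 cells/well; 2 h settle, 37 C; cpd via pin tool; TGF-b 500 pg/mL final; 18 h, 37 C; GFP imaging ex488/em500-530; %Activity normalised to -TGF-b and +DMSO controls; CRC fit, curve class.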
KB-3-1 cytotox: kills parental KB-3-1 adenocarcinoma cells; Potency, µM (series often up to 46.1 µM), actives largely listed as cytotoxic; KB-3-1 viability, CellTiter-Glo ATP luminescence, 72 h; hit rate 1.4% among 400,000; AID 1347075; also: % is scaled to controls: 0 for no effect and ±100 for the full control effect; nearly all actives have a fitted effect of over 60% in size
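KB-3-1 cells, DMEM (no phenol red) + 10% FBS; compound by pin transfer, 72 h, 37 °C. Readout: CellTiter-Glo luminescence after 10 min. Data normalized, curve-fitted.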
HepG2 tox-1: kills HepG2 cells in TGF-b inhibitor counter-screen; HepG2 CAGA-GFP viability, ATP luminescence, 18 h; Potency, µM (doses to about 46.1 µM), for the others: top-dose activity change, negative = cytotoxicity, most hits filed as cytotoxic; hit rate 0.76% among 410,000; AID 588856
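HepG2 CAGA-GFP cells (1000/well, DMEM with 1% FBS) received compound, then TGF-beta at 500 pg/mL final, and were incubated 18 hours at 37 degrees C. Viability was read by CellTiter-Glo luminescence. Media-only wells were set as complete cell-killing and DMSO as no toxicity.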
ATXN viability: viability counter-screen for ATXN expression inhibitors; S2 cells (HEK-293 line with an ATXN2-luciferase reporter) viability, CellTiter-Fluor protease fluorescence, 24 h; Potency, µM (doses to about 56.7 µM), most hits filed as cytotoxic; hit rate 0.49% among 400,000; AID 651635; also: nearly all actives have a fitted effect of over 40% in size
KB-V1 cytotox: KB-V1 MDR subline cytotoxicity; hit rate 3.4% among 400,000; KB-V1 MDR cells viability, CellTiter-Glo, 72 h; AID 1347076; Potency, µM (titrated, usually from 46.1 µM), most hits filed as cytotoxic; also: % is scaled to controls: 0 for no effect and ±100 for the full control effect; nearly all actives have a fitted effect of over 60% in size
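Cells of the MDR subline KB-V1 are plated, dosed with compound at multiple concentrations, and incubated 72 h at 37 degrees C; CellTiter-Glo is then added and luminescence read after 10 min.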
TGFb confirm: confirmation of TGF-b signaling inhibitors in HepG2 reporter cells | shares compounds with TGFb SMAD3 inh | HepG2 CAGA-GFP TGF-b reporter, GFP fluorescence, 18 h; cells stimulated with TGF-beta, 500 pg/mL | Potency, µM (titrated, usually from 46.1 µM), for the others: at the highest dose activity, negative = inhibition, actives largely listed as inhibitors | hit rate 63% among 1,600 | AID 720534; also: % is scaled to controls: 0 for no effect and ±100 for the full control effect; nearly all actives have a fitted effect of over 65% in size
HepG2 tox-2: counter-screen for TGF-b inhibitors: cytotoxicity in HepG2 cells. hit rate 27% among 1,600. AID 720535. HepG2 CAGA-GFP viability, ATP luminescence, 18 h; cells stimulated with TGF-beta, 500 pg/mL. Potency, µM (titrated, usually from 46.1 µM), without a hit: at the highest dose activity, negative = cytotoxicity, usual class: inhibitors. shares compounds with TGFb SMAD3 inh; also: % is scaled to controls: 0 for no effect and ±100 for the full control effect; nearly all actives have a fitted effect of over 70% in size
TGFb CCL64 inh: blocks TGF-b signaling in CCL64 reporter cells | shares compounds with TGFb SMAD3 inh | AID 720536 | CCL64 CAGA-GFP reporter, TGF-b stimulated, GFP fluorescence, 18 h | hit rate 41% among 1,600 | Potency, µM (highest dose often 46.1 µM), for inactives: at the top dose activity, negative = inhibition, actives largely listed as inhibitors; also: nearly all actives have a fitted effect of over 65% in size
TGFb COP inh: blocks TGF-b signaling in HepG2 COP reporter. shares compounds with TGFb SMAD3 inh. HepG2 COP-GFP TGF-b reporter, GFP fluorescence, 18 h; cells stimulated by added recombinant TGF-beta. Potency, µM (series often up to 46.1 µM), without a hit: top-dose activity, negative = inhibition, hits mostly inhibitors. hit rate 3% among 1,600. AID 720537; also: nearly all actives have a fitted effect of over 70% in size
* = called active by the depositor; i = inactive; ? = inconclusive; nt = not tested or not shown; [ ] = dose if it differs, or a comment. Calls follow the shape of the dose curve; as a rule, active = well fitted curve in the direction sought with a large enough effect; inconclusive = small, poorly fitted or top-dose-only effect, or another doubt; inactive = no such curve, though single readings can be large; an effect the other way counts as inactive or inconclusive. Potency is read from the fitted curve at half-maximal effect.

SMILES | ATXN2 expr inh | TGFb SMAD3 inh | KB-3-1 cytotox | HepG2 tox-1 | ATXN viability | KB-V1 cytotox | TGFb confirm | HepG2 tox-2 | TGFb CCL64 inh | TGFb COP inh
C[C@@H]1CN([C@@H](C)CO)C(=O)c2cccc(NC(=O)Nc3ccc(F)cc3)c2O[C@@H]1CN(C)Cc1ccc(Oc2ccccc2)cc1 | ? | 3.98µM* | i | -49.6% | 17.8µM* | i | 16.4µM* | ? | 6.51µM* | 42.3%
COc1ccccc1OCC(=O)N1CCCC(Nc2ccc(C)c(C)c2)C1 (stereo not drawn) | -16.7% | 6.9% | nt | -7.9% | i | nt | nt | nt | nt | nt
CCCCC(CC)C(=O)Nc1ncc([N+](=O)[O-])s1 (stereo not drawn) | ? | 11.2µM* | ? | 1.9% | ? | ? | 7.31µM* | ? | ? | 64.8%
O=C(/C(=C/c1ccc(Cl)cc1)c1nc2ccccc2[nH]1)c1cccs1 | ? | 5.01µM* | i | -105.9% | 3.55µM* | ? | 3.26µM* | 2.59µM* | 4.11µM* | -19.7%
CCOC(=O)N1CCc2c(sc3c2c(=O)n(CCc2ccccc2)c(=O)n3Cc2c(F)cccc2Cl)C1 | nt | -10.8% | nt | -2.6% | nt | nt | nt | nt | nt | nt
Cc1cccc(-c2nc(S(=O)(=O)c3ccc(Cl)cc3)c(N3CCCCCC3)o2)c1 | 2.0% | -4.5% | i | 0.3% | ? | i | nt | nt | nt | nt
O=[N+]([O-])c1ccc(O)c(CSc2nnnn2-c2ccccc2)c1 | -5.5% | -2.5% | i | 2.8% | i | i | nt | nt | nt | nt
CC(=O)Nc1nc(-c2ccc3c(c2)OCO3)cs1 | 44.3% | 1.6% | i | 2.0% | i | i | nt | nt | nt | nt
Cc1ccc(SC2=C(N(C)C)C(=O)c3ccccc3C2=O)cc1 | ? | 10µM* | ? | -49.7% | ? | i | ? | -21.1% | 20.6µM* | 43.1%
O=C(NCCCCCCNC(=O)c1ccccc1O)c1ccccc1O | -19.8% | 8.91µM* | ? | -35.2% | i | ? | ? | ? | ? | 10.6%
O=C(Nc1ccc([N+](=O)[O-])cc1)Nc1ccc(Cl)cc1F | ? | 2.24µM* | ? | 2.82µM* | i | 18.4µM* | ? | ? | 4.11µM* | 26.0%
Cc1cc(N2CCC(C(=O)Nc3ccc(F)cc3F)CC2)n2nc(C)c(-c3ccc(Cl)cc3)c2n1 | -1.9% | 2.4% | i | -1.9% | ? | i | nt | nt | nt | nt
O=C(CSc1nnc(Cc2ccccc2)o1)c1ccccc1 | 21.1% | 1.2% | i | -0.8% | i | i | nt | nt | nt | nt
COC(=O)CCS(=O)(=O)c1nc(-c2ccccc2)cc(C(F)(F)F)n1 | ? | 5.01µM* | i | 14.1µM* | nt | ? | 4.61µM* | 14.6µM* | 2.06µM* | ?
Cc1ccc2nc(N3CCN(C(=O)c4ccc(F)cc4)CC3)c(C#N)cc2c1 | nt | 10µM* | i | -17.0% | i | i | ? | -29.6% | ? | 1.4%
Cc1ccc(CNC(=O)Cn2ccn(-c3cc(C)cc(C)c3)c(=O)c2=O)cc1 | nt | -13.3% | nt | -3.0% | nt | nt | nt | nt | nt | nt
Cc1ccc(SCC(=O)Nc2cc([N+](=O)[O-])ccc2O)cc1 | 12.4%[11.3 µM] | 17.8µM* | i | -30.7% | i | i | 4.61µM* | ? | ? | 81.7%
O=S(=O)(Nc1ccc(N2CCOCC2)cc1)c1ccc2ccccc2c1 | -12.6% | -6.2% | i | -3.8% | i | i | nt | nt | nt | nt
COc1cc(OC)cc(C(=O)N[C@H](C(=O)OCc2cc(=O)oc3cc(C)ccc23)C(C)C)c1 | -6.0% | ? | i | -0.5% | ? | 3.66µM* | ? | -4.9% | -12.3% | 11.8%
CCOc1ccccc1N(CC(=O)Nc1ccc(OC)c(Cl)c1)S(=O)(=O)c1ccccc1 | -10.1% | 0.6% | ? | -15.6% | i | ? | nt | nt | nt | nt
CCc1nc(OCc2ccco2)c2sc3nc4c(cc3c2n1)COC(C)(C)C4 | 38.9% | ? | ? | -11.4% | i | ? | ? | -16.0% | -1.2% | 18.7%
CCCCOc1ccc(S(=O)(=O)Nc2ccc(-c3ccc(N4CCC(C)CC4)nn3)cc2)cc1 | 35.7% | ? | i | -9.2% | i | i | nt | nt | nt | nt
Cc1c(C(=O)Nc2nonc2-c2ccc(F)cc2)oc2ccc(F)cc12 | 28.2µM* | 11.2µM* | 18.4µM* | -27.8% | ? | ? | 13µM* | ? | ? | 55.8%
C[C@@H]1CCCCO[C@H](CN(C)Cc2ccc(Cl)c(Cl)c2)[C@H](C)CN([C@@H](C)CO)C(=O)c2cc(NC(=O)Nc3ccc(F)cc3)ccc2O1 | ? | 10µM* | ? | -23.0% | ? | i | 5.8µM* | ? | 5.8µM* | 48.1%
O=C(c1[nH]nc2c1CCc1ccccc1-2)N1CCN(Cc2ccc3c(c2)OCO3)CC1 | -32.8% | 11.2µM* | 11.6µM* | -20.1% | i | ? | 11.6µM* | ? | ? | 51.8%
O=C(Nc1ccc(N2CCN(C(=O)c3ccccc3)CC2)cc1)c1ccc([N+](=O)[O-])o1 | nt | 5.62µM* | i | 12.6µM* | ? | ? | 7.31µM* | 23.1µM* | ? | -21.0%
O=C(CSc1nc2c([nH]c3ccccc32)c(=O)n1-c1cccc(C(F)(F)F)c1)N1CCCC1 | -8.0% | -15.2% | i | -33.7% | i | ? | nt | nt | nt | nt
CC(NCC(O)COCCC12CC3CC(CC(C3)C1)C2)c1ccccc1 (stereo not drawn) | 31.6µM* | 7.94µM* | ? | 7.08µM* | nt | ? | ? | 20.6µM* | ? | ?
CN(C)CC1CCC/C(=C\c2ccc(OC(=O)/C=C/c3ccc(Cl)c(Cl)c3)cc2)C1=O (stereo not drawn) | -12.0% | -0.1% | ? | -17.3% | ? | ? | nt | nt | nt | nt
